Screen size: about 400,000 compounds; about 5,500 (1.4%) were called active. Another 9% or so got no clear call; they are omitted. Calls follow the shape of the dose curve; as a rule, active = well fitted cell-killing curve with a large enough effect; inconclusive = small, poorly fitted or top-dose-only effect, or effect the other way; inactive = flat fitted curve, though single readings scatter. What follows is part of a selection rich in actives, with near analogues and random picks from the rest.
Assay: qHTS assay for MDR1-selective chemotherapeutics: Primary screen using the parental adenocarcinoma cell KB-3-1; also: nearly all actives have a fitted effect of over 60% in size
Conditions: KB-3-1 viability, CellTiter-Glo ATP luminescence, 72 h; series mostly up to 46.1 µM; activity change, negative = cytotoxic: at the top concentration
Outline: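 Cytotoxicity in the drug-sensitive parental line KB-3-1 was scored as loss of CellTiter-Glo luminescence following 72 h incubation with compound. Values come from curve fitting of normalized concentration-response data.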
% is scaled to controls: 0 for no effect and ±100 for the full control effect; potency is read from the fitted curve at half-maximal effect.

| SMILES | activity change, negative = cytotoxic | Potency |
| --- | --- | --- |
| CC(=O)Nc1ccc(S(=O)(=O)N2CCN(c3ccccc3)CC2)cc1 | -4.79% (inactive) |  |
| COc1ccc2sc(-c3ccc(N(C)C)cc3)c(C#CCO)c2c1 |  | 16.4 µM (active) |
| COC(=O)c1sccc1S(=O)(=O)N(CC(=O)Nc1ccc(C)c(F)c1)c1ccc(C)c(C)c1 | -20% (inactive) |  |
| CCCCn1cc(S(=O)(=O)c2ccc(OCC)cc2)c(=O)c2cc(OC)c(OC)cc21 | 3.26% (inactive) |  |
| CSc1ccc(CCNC(=O)c2ccc3c(c2)nc2n3CCOC2)cc1 | -7.69% (inactive) |  |
| COc1ccc(Cn2c(-c3ccc(Cl)cc3)c[n+]3ccccc23)cc1 |  | 3.66 µM (active) |
| Cn1nc(-c2ccccc2)c(CSc2cccc(Cl)c2)c1Cl |  | 23.1 µM (active) |
| Cc1ccc(-c2nnc3ccc(SCC(N)=O)nn23)cc1 | -10.6% (inactive) |  |
| O=C(CSc1nnc(-c2ccncc2)n1-c1ccccc1)Nc1ccc(Cl)c(Cl)c1 | -0.827% (inactive) |  |
| CSc1nnc(NC(=O)c2nc(S(=O)(=O)Cc3ccc(C)cc3)ncc2Cl)s1 |  | 16.4 µM (active) |
| CCc1ccc(C2CC(=O)c3c([nH]c(C(=O)OCc4ccc(C)cc4)c3C)C2)cc1 (centres undefined) | -10.1% (inactive) |  |
| CCOCCn1ccc2c(OCC(=O)NCc3ccc(C)cc3)cccc2c1=O | 7.56% (inactive) |  |
| Cc1cc(N2CCN(c3cccc(C(F)(F)F)c3)CC2)n2nc(-c3ccccc3)nc2n1 | 10.4% (inactive) |  |
| Cc1oc2ccc(O)c(CN3CCOCC3)c2c1C(=O)Nc1cccc(Cl)c1C | 6.77% (inactive) |  |
| CCn1cc(C(=O)OCC(=O)Nc2cc(C)cc(C)c2)c(=O)c2ccc(C)nc21 | 12.9% (inactive) |  |
| CC(C)Cn1c(C2CC(=O)N(c3ccccc3Cl)C2)nc2ccccc21 (centres undefined) | 13.6% (inactive) |  |
| COC(=O)C(C)Oc1ccc2c(-c3cccc([N+](=O)[O-])c3)cc(=O)oc2c1 (centres undefined) | -5.69% (inactive) |  |
| O=[N+]([O-])c1c(NCCO)cc(Sc2nc3ccccc3s2)c2nonc12 | -1.45% (inactive) |  |
| CC(C)CC(=O)NCC(c1ccc2c(c1)OCO2)N1CCN(c2ccc(F)cc2)CC1 (centres undefined) | -5.63% (inactive) |  |
| Cc1cccc(-n2ccnc2SCC(=O)Nc2cccc3ccccc23)c1C | 14.9% (inactive) |  |
| COc1ccc(CNC(=O)c2ccc3c(O)c(S(=O)(=O)c4ccccc4)c(=O)[nH]c3c2)cc1 | 3.06% (inactive) |  |
| CC12CCC(C(=O)N(NC(=O)c3ccccc3O)C1=O)C2(C)C (centres undefined) |  | 16.4 µM (active) |
| CCc1nc2ccc(C(=O)N3CCN(c4cc(Cl)ccc4C)CC3)cc2nc1CC | 0% (inactive) |  |
| Cc1csc2nc(COc3ccc(NC(=O)COc4ccccc4)cc3)cc(=O)n12 | 0.478% (inactive) |  |
| O=C(Nc1nc(-c2ccc3c(c2)OCO3)cs1)c1ccncc1 |  | 2.91 µM (active) |
| CC1(C)CCSC(/C=C/c2ccccc2)=N1 |  | 14.6 µM (active) |
| O=C(OCC(=O)N1CCN(C(=O)c2ccco2)CC1)c1cccc(O)c1 | -20% (inactive) |  |

| SMILES | activity change, negative = cytotoxic | Potency |
| --- | --- | --- |
| COc1ccc(Cc2nc3ccc(C(=O)NCc4ccccc4Cl)cc3o2)cc1 | -13.2% (inactive) |  |
| Cc1ccccc1C(=O)Nc1sc2c(c1C(=O)N1CCC(C)CC1)CCCC2 | -11.4% (inactive) |  |
| Cc1cc(Cl)ccc1OCC(=O)N(Cc1ccc(N(C)C)cc1)C1CCS(=O)(=O)C1 (centres undefined) | -1.52% (inactive) |  |
| COc1ccccc1NC(=O)C1=C(C)Nc2nc(SCC(=O)c3ccc(C)cc3)nn2C1c1ccccc1C (centres undefined) | 19.5% (inactive) |  |
| Cc1ccc(S(=O)(=O)N2CCN(c3nc(-n4cnc5ccccc54)nc4ccccc34)CC2)cc1 | 17.8% (inactive) |  |
| CCOC(=O)c1ccc(NC(=O)CCn2cnnn2)cc1 | 8.4% (inactive) |  |
| COc1ccc(C2C(C#N)=C(/N=C/N3CCOCC3)OC3=C2C(=O)CC(C)(C)C3)cc1OC (centres undefined) | 7.96% (inactive) |  |
| COc1ccc(OC)c(S(=O)(=O)Nc2cccc(-c3ccc4nncn4n3)c2)c1 | -7.93% (inactive) |  |
| Cc1cc(Cl)ccc1NC(=O)Cc1ccc(NC(=O)N2CCCCc3ccccc32)cc1 | 6.97% (inactive) |  |
| COc1ccc(CN2CCOC2=O)cc1OC | 4.09% (inactive) |  |
| CCSc1ncc(Cl)c(C(=O)Nc2c(C(=O)c3ccccc3)oc3ccccc23)n1 | 1.5% (inactive) |  |
| Cc1oc2ncnc(N3CCCCC3)c2c1C(=O)N1CCN(c2cccc(Cl)c2)CC1 | -8.44% (inactive) |  |
| CS(=O)(=O)Nc1ccc(C(=O)N2CCCC2)cc1 | -5.39% (inactive) |  |
| CCOC(=O)C1=CC[C@@H](c2ccccc2)N(S(=O)(=O)c2ccc(C)cc2)[C@H]1c1ccc(CC)cc1 | -1.65% (inactive) |  |
| CC1CC(C)CN(C/C=C/c2ccccc2[N+](=O)[O-])C1 (centres undefined) | 2.5% (inactive) |  |
| Cn1ccc(=NC=C(C#N)C#N)c2ccccc21 | -7.89% (inactive) |  |
| CC(C)c1cc(C(=O)O)n[nH]1 | 19.1% (inactive) |  |
| Cc1cc(C)cc(NC(=O)CCS(=O)(=O)c2cc3c4c(c2)CCN4C(=O)CC3)c1 | -8.73% (inactive) |  |
| CCOC(=O)C1=CC[C@@H](c2ccccc2)N(S(=O)(=O)c2ccc(C)cc2)[C@H]1c1cccc(OC)c1 | -0.13% (inactive) |  |
| O=C(Nc1cc(Br)ccc1F)c1nc[nH]c1C(=O)NCc1ccccc1 | -0.0726% (inactive) |  |
| Cc1c2cnn(CC(=O)NCc3ccccn3)c(=O)c2c(C)n1Cc1ccc(Cl)cc1 | 9.63% (inactive) |  |
| Cc1ccc(NC(=O)c2cc(S(=O)(=O)NCCC3=CCCCC3)ccc2F)cc1C |  | 16.4 µM (active) |
| COc1ccc(-c2cc(C(F)(F)F)nc(SCC(=O)N(C)Cc3ccccc3)n2)cc1OC | -9.14% (inactive) |  |
| Cc1ccc(N2CCN(C(=O)CCc3c(C)nc4c(c3C)c(=O)n(C)c(=O)n4C)CC2)c(C)c1 | 11.6% (inactive) |  |
| CC(=O)Nc1cnc(-c2ccc(O)cc2C)cn1 | -0.089% (inactive) |  |
| Cc1ccc(OCC(=O)Nc2ccc3oc(=O)ccc3c2)cc1C | 5.71% (inactive) |  |
| COc1ccc(Cn2c(=O)sc3ccccc32)cc1OC |  | 14.6 µM (active) |

| SMILES | activity change, negative = cytotoxic | Potency |
| --- | --- | --- |
| CCOC(=O)c1ccc(NC(=O)c2ncn(-c3ccccc3)n2)cc1 | -18.2% (inactive) |  |
| CC1CCN(C(=O)c2cccc(S(=O)(=O)N3CCCc4ccccc43)c2)CC1 | -18.9% (inactive) |  |
| COC(=O)c1c(C)oc(C)c1S(=O)(=O)Nc1ccc(C(C)C)cc1 |  | 3.26 µM (active) |
| COc1ccccc1NC(=O)c1cc(S(=O)(=O)NCCc2ccccc2)ccc1F | 1.79% (inactive) |  |
| COc1ccccc1CNC(=O)CCn1c(=O)c2ccccc2n(CC(=O)Nc2ccc(Br)cc2F)c1=O | -26.4% (inactive) |  |
| O=C(COc1ccccc1C(=O)Nc1ccccc1)Nc1cccc(F)c1 | 1.45% (inactive) |  |
| COc1ccc(/C=C(\C#N)c2c[nH]c3ccccc23)cc1 |  | 1.64 µM (active) |
| C(=Nc1ccc(/C=C/c2ccnc3ccccc23)cc1)c1cc2c3c(c1)CCCN3CCC2 | 0% (inactive) |  |
| O=S(=O)(NCC(c1ccccc1)N1CCc2ccccc21)c1ccccc1 (centres undefined) | -19.2% (inactive) |  |
| CCOC(=O)c1c(C)oc2nc(C)nc(Nc3ccc(CC)cc3)c12 | 1.97% (inactive) |  |
| CCOc1ccccc1N(CC)C(=O)c1cc2ccc3cccnc3c2[nH]1 | -25% (inactive) |  |
| Nc1cc(N2CCCCCC2)c2nonc2c1[N+](=O)[O-] |  | 11.6 µM (active) |
| COc1ccc(-c2ccc3ncnc(NCc4cccs4)c3c2)cc1OC | -8.64% (inactive) |  |
| Cc1cccc(CSc2nc3ccncc3n2Cc2ccc(C(=O)O)cc2)c1 | 2.92% (inactive) |  |
| CCC(C)N(c1ccc(/C=C/c2ccnc3ccccc23)cc1)C(C)CC (centres undefined) | 0% (inactive) |  |
| O=S(=O)(Cc1ccc(Cl)cc1Cl)c1ccc(Cl)cc1 |  | 1.64 µM (active) |
| COc1ccc(CN2CCc3nc(Nc4ccccc4)ncc3C2)c(OC)c1OC | -1.65% (inactive) |  |
| COc1ccccc1-c1cc(NC(C)=O)c2ncc(-c3ccc(F)cc3)n2c1 | 0% (inactive) |  |
| O=S(=O)(c1ccc2c(c1)OCCO2)N1CCc2ccccc21 | -10.5% (inactive) |  |
| O=[N+]([O-])c1cc(Br)c(O)c(/C=N/Nc2nc3ccccc3s2)c1 |  | 23.1 µM (active) |
| C/C(=N\Nc1ccc(Cl)nn1)c1ccccc1O |  | 14.6 µM (active) |
| Cc1c(Nc2cc(N3CCCC(C)C3)c3nonc3c2[N+](=O)[O-])c(=O)n(-c2ccccc2)n1C (centres undefined) | 4.28% (inactive) |  |
| COC(=O)c1ccccc1S(=O)(=O)Nc1ccc(OC)cc1 | 0% (inactive) |  |
| O=C(CCl)Nc1cccc(CP(=O)(c2ccccc2)c2ccccc2)c1 |  | 13 µM (active) |
| Cn1c(=O)c2c(SCC(=O)N3CCc4ccccc43)nc(-c3ccc(Cl)cc3)nc2n(C)c1=O |  | inactive |
